Data reported in PubChem BioAssay AID1259373 (The Scripps Research Institute Molecular Screening Center, 2018).
This is one part of the list. A number with no mark means an inactive call. How the calls were made is not given here.

Assay: AlphaScreen optical interference compounds, dose response, counter-screen, biochemical, HTS (AID 1259373)
Conditions: AlphaScreen optical interference counterscreen, cell-free

Structure (SMILES)	IC50 [µM]
COc1cc(N2CCOCC2)ccc1Nc1cc(Nc2ccccc2-n2cccn2)c(C(F)(F)F)cn1	> 6.48
NC(=O)COC(=O)/C=C/c1ccc(I)o1	> 7.27
COc1ccc2c(c1)CC(C(=O)Nc1ccc(-c3cn[nH]c3)cc1OCc1ccccc1)CO2 (centres undefined)	> 6.48
CC[C@@H]1NC(=O)[C@H]2CN(C(=O)NCc3ccccc3)CCN2C1=O	> 6.48
C/C(N)=C(/C#N)C(=O)COC(=O)c1c2c(nc3ccccc13)/C(=C/c1ccco1)CC2	> 6.27
O=C(Nc1ccc(-c2ccncc2)c(C(F)(F)F)c1)C1COc2ccccc2O1 (centres undefined)	> 6.48
Cc1ccc(NC(=O)COC(=O)CCC(=O)Nc2sc3c(c2C(N)=O)CCC3)cc1F	> 6.95
CCc1ccc(NC(=O)CS(=O)CC(=O)NCCCc2ccccc2)cc1 (centres undefined)	> 6.48
CCOc1ccccc1N1CCN(Cc2cc(OC)c(O)c([N+](=O)[O-])c2)CC1	> 6.48
c1cc2c(cc1CNc1nc(Nc3ccc(N4CCOCC4)cc3)c3ncn(C4CCCCC4)c3n1)OCO2	> 6.62
COc1ccc2c(c1)CC(c1nc(Nc3ccc4cnccc4c3)c3ccccc3n1)CO2 (centres undefined)	> 6.48
O=C(Cc1cccs1)N/N=C\C=C\c1ccco1	> 6.48
COc1ccc2c(c1)CC(C(=O)Nc1ccc(-c3cn[nH]c3)cc1OCC(N)=O)CO2 (centres undefined)	> 6.48
C[C@@H](OCc1ccccc1)[C@@H]1NC(=O)[C@H]2CN(C(=O)Nc3cccc(F)c3)CCN2C1=O	> 6.48
